Screens (PubChem BioAssay)
Tau fibril FP: qHTS for Inhibitors of Tau Fibril Formation, Fluorescence Polarization; Microtubule-associated protein tau (Homo sapiens), P10636; K18 P301L tau heparin fibrillization, Alexa594 FP, 6 h; Potency, µM (top dose mostly 57.7 µM), actives largely listed as inhibitors; 280,000 compounds, 0.39% hits; further: nearly all actives have a fitted effect of over 55% in size
Target sequence (P10636 561-689 P618L limits assumed): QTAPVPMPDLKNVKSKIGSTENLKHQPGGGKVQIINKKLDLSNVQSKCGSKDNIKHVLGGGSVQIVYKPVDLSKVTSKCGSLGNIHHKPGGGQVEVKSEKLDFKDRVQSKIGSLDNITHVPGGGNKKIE
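Human tau K18 […] P301L fragment, 15 uM unlabeled plus 0.24 uM Alexa 594-labeled tau (final), with compound and 20 uM heparin in 100 mM sodium acetate pH 7; 6 hr at 37 C, then Alexa 594 FP read.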
Sfp PPTase inh: qHTS Assay for Inhibitors of Bacillus subtilis Sfp phosphopantetheinyl transferase (PPTase) | Biochemical Sfp PPTase activity, qHTS | Potency, µM, usual class: inhibitors | 310,000 compounds, 3.5% hits;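 further: the enzyme is Sfp with the accession as filed and its product quenches rhodamine fluorescence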
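Fluorescence-quenching assay with 15 nM Sfp, 5 uM rhodamine-CoA and 12.5 uM BHQ-2-labelled ybbR peptide in pH 7.6 Hepes/MgCl2 buffer. Enzyme was pre-incubated with compound for 15 min at room temperature. Rate was taken from the 30-min fluorescence change (525/598 nm).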
Coupling enz: qHTS Assay for Inhibitors of Fructose-1,6-bisphosphate Aldolase from Giardia Lamblia: Coupling assay counterscreen; 290,000 compounds, 0.67% hits; activity change, negative = inhibition, % at 58.2 µM, hits read low; AID 2472, 2010; coupling enzyme system counterscreen, AmpLite Red fluorescence; in the data active means activity change below about -30%
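Counterscreen of the coupled detection system alone, without aldolase: glyceraldehyde-3-phosphate coupling enzymes plus AmpLite Red readout. Compounds at 57.5 uM final, 10 min RT preincubation, 20 min RT reaction, fluorescence 525/598 nm.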
Tau fibril ThT: qHTS for Inhibitors of Tau Fibril Formation, Thioflavin T Binding; Potency, µM (titrated, usually from 57.4 µM), actives largely listed as inhibitors; recombinant tau K18 P301L, heparin-induced fibrillization, ThT fluorescence; 270,000 compounds, 2.1% hits; Microtubule-associated protein tau (Homo sapiens), P10636; AID 1460, 2008; further: nearly all actives have a fitted effect of over 55% in size
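Aggregation was driven by heparin (20 uM final) acting on recombinant tau […] bearing P301L in 100 mM sodium acetate pH 7; fibrils were detected with Thioflavin T.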
G9a inh: qHTS Assay for Inhibitors of Histone Lysine Methyltransferase G9a; AID 504332, 2011; Potency, µM (top dose mostly 102 µM), hits mostly inhibitors; 350,000 compounds, 8.8% hits; G9a H3K9 monomethylation, AlphaScreen, 2 h; further: nearly all actives have a fitted effect of over 75% in size
Target sequence (Q96KQ7 913-1193 limits assumed): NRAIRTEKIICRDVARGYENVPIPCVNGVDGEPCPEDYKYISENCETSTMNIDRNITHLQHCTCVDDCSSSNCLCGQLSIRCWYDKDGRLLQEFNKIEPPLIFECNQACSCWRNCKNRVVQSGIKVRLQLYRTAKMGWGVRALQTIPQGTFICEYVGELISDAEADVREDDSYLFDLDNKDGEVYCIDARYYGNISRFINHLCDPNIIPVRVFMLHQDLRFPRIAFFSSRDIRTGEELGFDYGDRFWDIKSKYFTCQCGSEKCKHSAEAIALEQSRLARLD
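Signal arises when biotinylated H3K9 peptide, once monomethylated, bridges streptavidin donor and antibody-captured acceptor beads. Enzyme at 20 nM was preincubated 15 min with test compounds; peptide 500 nM and SAM 20 uM then reacted for 2 h.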
Tau fluor cs: Counterscreen qHTS for Inhibitors of Tau Fibril Formation, Fluorescence Polarization | tau K18 P301L Alexa594 fluorescence, heparin fibrillization | Potency, µM (top dose mostly 57.7 µM) | 280,000 compounds, 0.93% hits | AID 1463, 2008; further: nearly all actives have a fitted effect of over 55% in size
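Human tau K18 P301L (15 uM unlabeled, 0.24 uM Alexa 594-labeled) in 100 mM sodium acetate pH 7 with 20 uM heparin, 6 hr at 37 C. ThT 30 uM added, 1 hr ambient; Alexa 594 FP and total fluorescence read at 555/632 nm.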
A number is an active result; n = inactive; u = inconclusive; x = no result given; [ ] = another dose, or the depositor's remark. Rows were chosen to be rich in hits. Some 11% of all compounds tested hit in one or more screens of this group. Unless noted, the call rests on the fitted dose curve; in most records, active means well fitted curve in the direction sought with a large enough effect; inconclusive means small, poorly fitted or top-dose-only effect, or another doubt; inactive means no such curve, though single readings can be large; an effect the other way counts as inactive or inconclusive.

SMILES	Tau fibril FP	Sfp PPTase inh	Coupling enz	Tau fibril ThT	G9a inh	Tau fluor cs
CCc1ccc(N2CC(C(=O)Nc3ccc(S(=O)(=O)N4CCOCC4)cc3)CC2=O)cc1 (stereo not drawn)	x	x	x	x	50.1µM	x
COc1cc(NC(=O)Cn2c(=O)nc(-c3ccccc3F)c3cc(Cl)ccc32)cc(OC)c1	u	x	x	n	n	u
CCCCCCOc1ccc(C2C(=O)N(C3CCCCC3)CC(=O)N2CCCC)cc1 (stereo not drawn)	n	x	x	n	n	n
Cc1ccc(NC(=O)c2oc3ccccc3c2NC(=O)c2cc3ccccc3o2)cc1	u	x	x	n	n	u
CCCc1nc2sc3c(c2c(=O)n1NC(=O)CCC(=O)OC)CCCC3	n	n	n	n	n	n
Cc1n[nH]c(=O)c2c(NC(=O)CSc3c(Cl)cccc3Cl)oc(C)c12	x	x	x	x	13µM	x
COc1cc(/C=C2\SC(=O)NC2=O)ccc1Oc1ccc([N+](=O)[O-])cc1[N+](=O)[O-]	n	56µM	n	14µM	10µM	u
COc1ccc(NC(=O)/C(Cl)=C(/Cl)S(=O)Cc2ccc(Cl)cc2)cn1 (stereo not drawn)	u	11µM	n	u	11µM	n
O=C1C2C3C=CC(C3)C2C(=O)N1CNc1ccc(O)cc1 (stereo not drawn)	8.91µM	56.2µM	-54.5	3.16µM	2.24µM	u
Brc1ccccc1-c1nnc2sc(-c3ccc4c(c3)OCCO4)nn12	n	n	n	n	n[12.7 µM]	n
COc1ccccc1NS(=O)(=O)c1ccc2[nH]c(=O)[nH]c2c1	x	n	n	x	n	x
CC(C#N)(NC(=O)CN1CCN(S(=O)(=O)c2ccc(Br)cc2Cl)CC1)C1CC1 (stereo not drawn)	x	x	x	x	n[2.33 µM]	x
Cc1cccc(C)c1OCC(=O)Nc1nc(-c2ccc(Br)cc2)ns1	u	x	x	n	n	n
CC1=C(C(=O)Nc2ccccc2)C2(CCCCC2)C(C(N)=O)C(=S)N1 (stereo not drawn)	n	n	n	n	n	n
O=C(/C=C/c1ccncc1)c1cc(Cl)ccc1O	n	n	n	28.2µM	22.4µM	u
COCCN1CCc2[nH]c(=S)[nH]c(=O)c2C1	n	56µM	n	n	32µM	n
Cc1ccc(C)c(N2CCN(S(=O)(=O)c3c(C)[nH]c(C)c3C(=O)N3CCCCC3)CC2)c1	x	n	n	x	n	x
COc1ccc(-c2nc(NC(C)=O)sc2-c2ccc(OC)cc2)cc1	n	n	-52.4	n	u	u
O=[N+]([O-])c1ccc(Cl)c(-c2ccc(/C=N/c3c(-c4ccco4)nc4ccccn34)o2)c1	n	n	n	u	u	n
COCc1cc(C)nc(OCC(=O)N/N=C/c2ccc(OC)c(OC)c2)c1C#N	n	n	n	n	u	n
Cc1cc(C=O)c(C)n1-c1ccc(Cl)c(C(=O)O)c1	n	n	n	n	12.6µM	n
S=c1[nH]nc(-c2cc(-c3ccco3)[nH]n2)n1-c1cccc2ccccc12	n	10µM	n	n	4µM	n
CCc1ccccc1N(CC(=O)NC1CCCCC1)C(=O)CNC(=O)c1ccco1	x	n	n	x	n	x
COc1ccc2[nH]cc(CC(N)C(=O)O)c2c1 (stereo not drawn)	n	u	n	u	u	n
COC(=O)c1sc2cccc(F)c2c1S(=O)(=O)Nc1ccc(N(C)C)cc1	n	x	x	u	11µM	u
SMILES	Tau fibril FP	Sfp PPTase inh	Coupling enz	Tau fibril ThT	G9a inh	Tau fluor cs
COc1ccc(N2CCN(C(CNC(=O)C(=O)NC3CCCC3)c3ccco3)CC2)cc1 (stereo not drawn)	x	x	x	x	7.1µM	x
Cc1ccc(Nc2cc(C)nc3ncnn23)cc1	x	n	n	x	71µM	x
COc1ccccc1N1CCN(CCCNC(=O)c2nnc(Cc3ccc(F)cc3Cl)o2)CC1	n	x	x	n	n	n
Cc1nnc(NC(=O)c2ccccc2NC(=O)c2ccccc2)s1	n	n	n	n	50.1µM	n
O=C(NCc1ccccc1Br)c1ccc2nc(N3CCCCC3)sc2c1	n	x	x	u	n	u
Cc1ccc(NC(=O)C2CC(=O)N/C(=N/NC(=O)c3ccc(C)cc3)S2)cc1 (stereo not drawn)	n	n	n	u	n	n
CSc1nc2sc3c(c2c(=O)n1C)CCC3	x	n	n	x	x	x
Cc1cc(-c2nsc(=O)o2)c(S(C)(=O)=O)s1	u	n	n	32µM	2µM	n
Cc1cc(N(CCO)CCO)ccc1N=Nc1cc(F)ccc1F	n	n	n	10µM	14µM	u
Cc1nn(C)c(C)c1NC(=S)Nc1ccc(S(=O)(=O)Nc2ncccn2)cc1	x	n	n	x	71µM	x
Cc1ccc2oc(=O)c(S(=O)(=O)c3ccc(C(C)(C)C)cc3)cc2c1	n	x	x	n	n	n
CCCCN1CCc2nc(N3CCN(C)CC3)ncc2C1	n	x	x	n	u	n
CC(/C=C1\SC(=O)N(CCCC(=O)O)C1=O)=C\c1ccccc1	n	n	n	n	n	n
Cc1cc(Nc2ccccc2)n(-c2nc3ccccc3[nH]2)n1	n	n	n	u	n	25µM[quencher]
Cc1ccccc1NC(=O)Nc1cccs1	n	22µM	n	u	u	n
CCOc1ccccc1C(=O)Nc1cc(Cl)ccc1O	u	n	n	u	n	17.8µM[quencher]
O=c1[nH]c(-c2ccc(O)cc2)nc2scc(-c3cccs3)c12	n	n	n	u	n	u
O=C(COC(=O)CCc1nc2ccccc2c(=O)[nH]1)Nc1ccc2c(c1)OCO2	n	n	n	u	56µM	n
O=C(/C=C/c1ccccc1)CC(=O)c1ccccc1O	u	u	n	13µM	16µM	u
Oc1cccc(/C=N/c2c(-c3ccco3)nc3ccccn23)c1	u	u	n	u	50µM	u
CCOC(=O)C(C(=O)OCC)C(C(=O)OCC)N1CCOCC1 (stereo not drawn)	n	22µM	n	u	1.6µM	n
CNc1nc(-c2ccc(OC)cc2)c(-c2ccc(OC)cc2)s1	n	n	n	u	u	u
O=C(Nc1ccccc1)C1CCCN1S(=O)(=O)c1ccc(Br)cc1 (stereo not drawn)	x	n	n	x	x	x
COCCCNC(=O)c1c(NC(=O)c2nc(S(C)(=O)=O)ncc2Cl)sc2c1CCCC2	n	x	x	13µM	n	n
CC(=O)/C(=N\Nc1ccc(Cl)cc1Cl)Sc1nnc(-c2ccccc2)n1-c1ccccc1	n	n	n	n	u	n
